# Laboratory results taken from the supplement of paper PMC6897291.
# Counter-ions that a name gives are not always drawn.
# Key:
# U-2932 [1] = assay: growth inhibition by drug alone (1 - RLU/untreated control) (fraction); higher = stronger inhibition; conditions: 177Lu-lilotomab satetraxetan 0 ug/ml
# Summary of the method: (§1)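 RIVA or U-2932 cells were left untreated or pretreated for 18 h with a radiolabelled anti-CD37 antibody conjugate (~600 MBq/mg) at 0.5 µg/ml for RIVA or 1 µg/ml for U-2932. The cells were then washed and seeded at 3,000 cells/well on plates pre-printed with the Selleck Cambridge Cancer Compound library, dosed at 10/100 nM for RIVA and 10/1,000 nM for U-2932. From day 3, RealTime-Glo luminescence was read daily after 1 h at 37°C. Growth inhibition was taken as one minus RLU over the mean of the untreated no-drug wells, of which there were 48 per plate.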
# RIVA [2] = assay: as above; conditions: 177Lu-lilotomab satetraxetan 0 ug/ml
# Summary of the method: as §1
# U-2932 [3] = assay: growth inhibition by drug plus 177Lu-lilotomab satetraxetan (1 - RLU/untreated control) (fraction); higher = stronger inhibition; conditions: 177Lu-lilotomab satetraxetan 1 ug/ml
# Summary of the method: as §1
# RIVA [4] = assay: as above; conditions: 177Lu-lilotomab satetraxetan 0.5 ug/ml
# Summary of the method: as §1
Structure (SMILES),"growth inhibition by drug alone (U-2932 [1]; 10 nM, time (day): 3)","growth inhibition by drug alone (U-2932 [1]; 10 nM, time (day): 4)","growth inhibition by drug alone (U-2932 [1]; 10 nM, time (day): 5)","growth inhibition by drug alone (U-2932 [1]; 10 nM, time (day): 6)","growth inhibition by drug alone (U-2932 [1]; 1000 nM, time (day): 3)","growth inhibition by drug alone (U-2932 [1]; 1000 nM, time (day): 4)","growth inhibition by drug alone (U-2932 [1]; 1000 nM, time (day): 5)","growth inhibition by drug alone (U-2932 [1]; 1000 nM, time (day): 6)","growth inhibition by drug alone (RIVA [2]; 10 nM, time (day): 3)","growth inhibition by drug alone (RIVA [2]; 10 nM, time (day): 4)","growth inhibition by drug alone (RIVA [2]; 10 nM, time (day): 5)","growth inhibition by drug alone (RIVA [2]; 10 nM, time (day): 6)","growth inhibition by drug alone (RIVA [2]; 100 nM, time (day): 3)","growth inhibition by drug alone (RIVA [2]; 100 nM, time (day): 4)","growth inhibition by drug alone (RIVA [2]; 100 nM, time (day): 5)","growth inhibition by drug alone (RIVA [2]; 100 nM, time (day): 6)","growth inhibition by drug plus 177Lu-lilotomab satetraxetan (U-2932 [3]; 10 nM, time (day): 3)","growth inhibition by drug plus 177Lu-lilotomab satetraxetan (U-2932 [3]; 10 nM, time (day): 4)","growth inhibition by drug plus 177Lu-lilotomab satetraxetan (U-2932 [3]; 10 nM, time (day): 5)","growth inhibition by drug plus 177Lu-lilotomab satetraxetan (U-2932 [3]; 10 nM, time (day): 6)","growth inhibition by drug plus 177Lu-lilotomab satetraxetan (U-2932 [3]; 1000 nM, time (day): 3)","growth inhibition by drug plus 177Lu-lilotomab satetraxetan (U-2932 [3]; 1000 nM, time (day): 4)","growth inhibition by drug plus 177Lu-lilotomab satetraxetan (U-2932 [3]; 1000 nM, time (day): 5)","growth inhibition by drug plus 177Lu-lilotomab satetraxetan (U-2932 [3]; 1000 nM, time (day): 6)","growth inhibition by drug plus 177Lu-lilotomab satetraxetan (RIVA [4]; 10 nM, time (day): 3)","growth inhibition by drug plus 177Lu-lilotomab satetraxetan (RIVA [4]; 10 nM, time (day): 4)","growth inhibition by drug plus 177Lu-lilotomab satetraxetan (RIVA [4]; 10 nM, time (day): 5)","growth inhibition by drug plus 177Lu-lilotomab satetraxetan (RIVA [4]; 10 nM, time (day): 6)","growth inhibition by drug plus 177Lu-lilotomab satetraxetan (RIVA [4]; 100 nM, time (day): 3)","growth inhibition by drug plus 177Lu-lilotomab satetraxetan (RIVA [4]; 100 nM, time (day): 4)","growth inhibition by drug plus 177Lu-lilotomab satetraxetan (RIVA [4]; 100 nM, time (day): 5)","growth inhibition by drug plus 177Lu-lilotomab satetraxetan (RIVA [4]; 100 nM, time (day): 6)"
CC(C)C(=O)Nc1ccc([N+](=O)[O-])c(C(F)(F)F)c1 [Flutamide (Eulexin)],0.147,0.0928,0.0103,-0.0414,0.15,0.123,0.105,0.0519,0.122,0.106,0.0768,-0.0242,-0.044,0.0232,0.0258,-0.0163,0.105,0.202,0.26,0.327,0.175,0.211,0.291,0.385,0.611,0.616,0.649,0.663,0.534,0.562,0.599,0.626
CCCC(=O)[O-].[Na+] [Sodium butyrate],-0.0432,-0.057,-0.0778,-0.0762,-0.0747,-0.0522,-0.0783,-0.149,-0.23,-0.252,-0.304,-0.546,-0.245,-0.343,-0.3,-0.374,-0.0586,-0.0574,-0.0479,-0.015,-0.0238,0.0387,0.0442,0.139,0.36,0.484,0.502,0.51,0.431,0.486,0.506,0.493
CCc1c2c(nc3ccc(OC(=O)N4CCC(N5CCCCC5)CC4)cc13)-c1cc3c(c(=O)n1C2)COC(=O)[C@]3(O)CC [Irinotecan HCl Trihydrate (Campto)],-0.0148,-0.0323,-0.109,-0.0905,0.841,0.921,0.96,0.976,-0.0524,-0.159,-0.223,-0.511,-0.259,-0.163,-0.0382,0.00676,0.0165,0.04,0.0458,0.118,0.839,0.928,0.965,0.98,0.219,0.422,0.475,0.51,0.485,0.649,0.699,0.741
Nc1nc(Cl)nc2c1ncn2[C@H]1C[C@H](O)[C@@H](CO)O1 [Cladribine],-0.0123,-0.0135,-0.0163,0.0971,0.943,0.966,0.98,0.987,0.0585,0.0126,0.00678,0.0233,-0.00435,0.239,0.319,0.387,0.0179,0.0736,0.11,0.212,0.942,0.971,0.983,0.989,0.528,0.571,0.602,0.611,0.683,0.807,0.843,0.878
Nc1cccc2c1CN(C1CCC(=O)NC1=O)C2=O (stereo unspecified) [Lenalidomide],0.0697,0.0182,-0.0235,0.0966,0.122,0.186,0.18,0.309,-0.0108,-0.0398,-0.0471,-0.0439,-0.101,-0.141,-0.183,-0.226,0.069,0.101,0.148,0.257,0.215,0.263,0.303,0.434,0.534,0.564,0.587,0.589,0.428,0.481,0.499,0.508
O=C(CCCCCCC(=O)Nc1ccccc1)NO [Vorinostat (SAHA)],-0.0182,-0.0297,-0.0883,-0.201,0.818,0.762,0.691,0.615,-0.119,-0.189,-0.294,-0.432,-0.132,-0.192,-0.199,-0.285,-0.0269,0.0202,0.0234,0.0225,0.849,0.817,0.786,0.742,0.465,0.518,0.537,0.553,0.523,0.578,0.586,0.591
N#CC1(c2ccc(NC(=O)c3cccnc3NCc3ccncc3)cc2)CCCC1 [Apatinib (YN968D1)],0.0813,0.0775,0.0186,-0.0775,-0.000689,0.0222,-0.108,-0.279,-0.0437,0.0236,-0.0386,-0.253,-0.0842,-0.0337,-0.084,-0.223,0.0626,0.101,0.109,0.137,-0.0473,0.0612,0.0296,0.0686,0.491,0.579,0.593,0.615,0.497,0.559,0.555,0.524
O=NN(CCCl)C(=O)NC1CCCCC1 [Lomustine (CeeNU)],0.0125,-0.0069,-0.0761,-0.178,-0.00465,0.00866,-0.0378,0.00712,-0.055,-0.0849,-0.137,-0.324,-0.313,-0.232,-0.254,-0.408,0.00156,0.0498,0.0878,0.11,-0.00262,0.0596,0.0893,0.149,0.573,0.596,0.607,0.603,0.383,0.486,0.488,0.501
CC[C@@H]1/C=C(\C)C[C@H](C)C[C@H](OC)[C@H]2O[C@@](O)(C(=O)C(=O)N3CCCC[C@H]3C(=O)O[C@H](/C(C)=C/[C@@H]3CC[C@H](Cl)[C@H](OC)C3)[C@H](C)[C@@H](O)CC1=O)[C@H](C)C[C@@H]2OC [Pimecrolimus],0.214,0.249,0.272,0.287,0.139,0.29,0.361,0.431,0.339,0.267,0.276,0.279,0.691,0.549,0.534,0.477,0.198,0.242,0.304,0.352,0.12,0.321,0.373,0.447,0.545,0.621,0.662,0.701,0.634,0.675,0.716,0.743
COc1ccc(-c2oc3cc(OC)ccc3c2C(=O)c2ccc(C#N)cc2)cc1,0.084,0.0751,0.0436,-0.022,-0.0181,0.0261,-0.052,-0.253,-0.046,-0.0513,-0.124,-0.374,-0.0825,-0.0731,-0.0858,-0.201,-0.0286,-0.00458,0.0392,0.0337,-0.0968,0.0212,0.0134,0.0408,0.441,0.559,0.571,0.572,0.391,0.503,0.507,0.483
CC(C)C[C@H](NC(=O)[C@@H](O)[C@H](N)Cc1ccccc1)C(=O)O [Ubenimex (Bestatin)],0.0863,0.0556,-0.0551,-0.108,-0.043,-0.0237,-0.0577,-0.0906,0.135,0.0658,-0.0244,-0.181,0.0407,0.0221,0.00426,-0.114,0.0135,0.0451,0.0835,0.192,-0.112,-0.0121,-0.00508,0.0506,0.428,0.535,0.552,0.573,0.504,0.54,0.554,0.541
O=C(O)c1ccc(-c2c[nH]c3ncc(-c4ccccc4)cc23)cc1C1CCCC1,0.092,0.0154,-0.12,-0.193,-0.0285,-0.0484,-0.0534,0.0115,-0.0813,-0.122,-0.138,-0.797,-0.515,-0.371,-0.364,-0.433,-0.00975,0.0274,-0.00811,0.0111,0.129,0.173,0.227,0.339,0.472,0.539,0.552,0.565,0.343,0.471,0.488,0.51
O=C1C(Cl)=C(NCCN2CCOCC2)C(=O)c2ncccc21,0.114,0.106,0.0132,0.0178,0.227,0.184,0.124,0.0852,0.0132,0.0904,-0.00365,-0.238,0.102,0.139,0.12,0.0933,0.114,0.165,0.247,0.272,0.201,0.211,0.241,0.349,0.584,0.632,0.638,0.641,0.591,0.62,0.626,0.631
COc1cc2nccc(Oc3ccc(NC(=O)C4(C(=O)Nc5ccc(F)cc5)CC4)cc3)c2cc1OC [XL-184 free base (Cabozantinib)],0.15,0.0841,-0.102,-0.0896,0.0853,0.105,0.037,-0.036,0.0104,0.0385,-0.0535,-0.315,-0.233,-0.0966,-0.104,-0.224,0.0398,0.083,0.153,0.164,0.112,0.177,0.224,0.337,0.545,0.613,0.621,0.628,0.445,0.52,–,–
